Values without a mark were called inactive. The rule behind the calls is not given here.
Molecular target: Pantothenate synthetase (Mycobacterium tuberculosis (strain ATCC 25618 / H37Rv)) (UniProt P9WIL5)
Assay: Coupled enzyme confirmation of inhibitors against recombinant Mtb PanC (AID 375);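 note: 0% = full reaction with vehicle and 100% = no enzyme background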
Details: coupled enzyme assay; at 10 µM, active compounds read high

Pantothenate synthetase (Mycobacterium tuberculosis (strain ATCC 25618 / H37Rv)), sequence (P9WIL5 whole entry, looked up): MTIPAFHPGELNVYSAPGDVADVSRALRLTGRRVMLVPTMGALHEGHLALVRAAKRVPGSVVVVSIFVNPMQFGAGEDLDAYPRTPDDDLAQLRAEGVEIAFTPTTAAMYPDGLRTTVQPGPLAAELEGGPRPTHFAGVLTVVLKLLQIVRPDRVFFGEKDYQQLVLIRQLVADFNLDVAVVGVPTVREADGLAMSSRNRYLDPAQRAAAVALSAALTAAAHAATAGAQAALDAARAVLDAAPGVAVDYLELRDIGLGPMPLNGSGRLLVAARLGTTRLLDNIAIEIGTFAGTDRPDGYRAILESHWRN

**Q.** `O=C(CSc1nnc(-c2ccncc2)n1-c1ccc(F)cc1)NC(=O)NCc1ccco1` was tested. Which inhibition did it give?
**A.** 0%

**Q.** How did the inhibition turn out when `Cc1ccc(C(C(=O)NC2CCCCC2)N2CCOCC2)cc1` (stereo not given) was run?
**A.** 0%

**Q.** For `COC(=O)Cc1c(C)nc2nc[nH]n2c1=O`, which inhibition is on record?
**A.** 0%

**Q.** How did the inhibition turn out when `CC1CCCCN1CCNC(=O)C1CCN(S(=O)(=O)c2cccc3cccnc23)CC1` (stereo not given) was run?
**A.** 0%

**Q.** `Cc1ccc(-c2cc(C(F)(F)F)n3ncc(C(=O)O)c3n2)cc1` was tested. Which inhibition did it give?
**A.** 5%

**Q.** With `Cc1csc2ncc(C(=O)N3CCc4ccccc43)c(=O)n12` as the compound, how does the inhibition read?
**A.** 6%

**Q.** `c1ccc2c(c1)CNC1(CCCCC1)C2` was tested. Which inhibition did it give?
**A.** 3%

**Q.** How did the inhibition turn out when `CCCN(CCO)Cc1cccc(Br)c1` was run?
**A.** 3%

**Q.** Which inhibition does the source give for `Nc1nnc(SCC(=O)N2CCc3ccccc32)n1-c1ccccc1` here?
**A.** 1%

**Q.** `CCC1(C)Cc2c(C#N)c(N)n(-c3ccccc3)c(=O)c2CO1` (stereo not given) was tested. Which inhibition did it give?
**A.** 0%

**Q.** Which inhibition does the source give for `O=C(CCn1c(=S)[nH]c2ccccc2c1=O)NCC1CCCO1` (stereo not given) here?
**A.** 4%

**Q.** `CCN1CCN(C(=O)c2ccc3c(=O)n(CCC4=CCCCC4)c(=O)[nH]c3c2)CC1` was tested. Which inhibition did it give?
**A.** 0%

**Q.** With `COCC(=O)N(Cc1ccc(OC)cc1)Cc1nc2ccccc2c(=O)[nH]1` as the compound, how does the inhibition read?
**A.** 0%

**Q.** How did the inhibition turn out when `Nc1nc(CN2CCOCC2)cs1` was run?
**A.** 1%

**Q.** For `Cc1ccc(S(=O)(=O)C(C#N)c2nc3ccccc3nc2N2CCCCC2)cc1` (stereo not given), which inhibition is on record?
**A.** 2%

**Q.** With `COc1ccc(-c2n[nH]c(C)c2-c2ccc(Cl)cc2)c(O)c1OC` as the compound, how does the inhibition read?
**A.** 0%

**Q.** For `COc1ccc(NC(=O)C2CCCN2S(=O)(=O)c2cccc3cccnc23)c(OC)c1` (stereo not given), which inhibition is on record?
**A.** 6%

**Q.** For `CCC(=O)Oc1ccc(C(CC)C(CC)c2ccc(OC(=O)CC)cc2)cc1` (stereo not given), which inhibition is on record?
**A.** 0%

**Q.** Which inhibition does the source give for `CCN(CC)C(=O)Oc1ccccc1NC(C)=O` here?
**A.** 1%

**Q.** `CC12CN3CC(C)(CN(C1)C3c1cc(Br)ccc1O)C2=O` (stereo not given) was tested. Which inhibition did it give?
**A.** 0%

**Q.** For `Cc1cc(C(=O)Cn2cncn2)c(C)n1CCc1ccc(F)cc1`, which inhibition is on record?
**A.** 1%

**Q.** For `Cc1cccc(OCC(=O)Nc2ccc(N3CCCC3)cc2)c1C`, which inhibition is on record?
**A.** 0%

**Q.** `COc1ccc(NC(=O)C(C)NS(=O)(=O)c2ccccc2)cc1Cl` (stereo not given) was tested. Which inhibition did it give?
**A.** 10%

**Q.** With `Cn1c(=O)c2c(nc(SCCCO)n2Cc2ccccc2Cl)n(C)c1=O` as the compound, how does the inhibition read?
**A.** 3%

**Q.** With `Cc1ccccc1-n1c(=O)c2ccccc2n2nnnc12` as the compound, how does the inhibition read?
**A.** 0%

**Q.** Which inhibition does the source give for `CCN(CC)CC(=O)Nc1ccc(-c2nc3cc(NC(=O)CN(CC)CC)ccc3o2)cc1` here?
**A.** 7%

**Q.** Which inhibition does the source give for `CCN(CC)C(=O)c1ccc(O)c(OC)c1` here?
**A.** 0%

**Q.** Which inhibition does the source give for `COc1ccc(-c2nc(C(N)=O)c3[nH]c(=O)n(-c4cccc(Cl)c4)c3n2)cc1OC` here?
**A.** 1%

**Q.** Which inhibition does the source give for `Cc1cc(-c2ccc(F)cc2)nc2cc(C(N)=O)nn12` here?
**A.** 0%

**Q.** `CCOC(=O)C1=C(c2ccccc2)N2CCN=C2S1` was tested. Which inhibition did it give?
**A.** 3%

**Q.** `Cc1ccc(S(=O)(=O)N(CC(=O)N2CCC(C(N)=O)CC2)c2cccc(C(F)(F)F)c2)cc1` was tested. Which inhibition did it give?
**A.** 0%

**Q.** Which inhibition does the source give for `O=C(Nc1ccc2c(c1)C(=O)N(C1CCCCC1)C2=O)C1CCCO1` (stereo not given) here?
**A.** 6%

**Q.** `COc1cccc(OC)c1C(=O)N1CCOCC1` was tested. Which inhibition did it give?
**A.** 12%

**Q.** Which inhibition does the source give for `CC(=O)c1ccc(NC2OC(C)C(O)C(O)C2O)cc1` (stereo not given) here?
**A.** 3%

**Q.** `C=CCN(CC=C)C(=O)c1ccncc1` was tested. Which inhibition did it give?
**A.** 0%

**Q.** How did the inhibition turn out when `COC(=O)C(C)Sc1nc2c(c(=O)n1-c1ccccc1)SCC2` (stereo not given) was run?
**A.** 0%

**Q.** With `COc1ccccc1C(=O)Nc1nc2ccc(S(C)(=O)=O)cc2s1` as the compound, how does the inhibition read?
**A.** 0%

**Q.** With `CCCN(Cc1cc2cc(C)ccc2[nH]c1=O)C(=O)c1cccc(OC)c1` as the compound, how does the inhibition read?
**A.** 0%

**Q.** For `CCS(=O)(=O)N1CCCC(C(=O)NCc2cccc(OC)c2)C1` (stereo not given), which inhibition is on record?
**A.** 1%

**Q.** `O=C(CSc1nnc(Cn2cnc3ccccc32)o1)c1ccccc1` was tested. Which inhibition did it give?
**A.** 0%

Source: PubChem BioAssay
